Measurements published in article PMC4336329 (PLoS ONE, 2015).
Hit rate of the full screen: of about 310,000 compounds, about 14,000 (4.5%) showed an effect of 50% or more. Effects have a minus sign here. Shown is part of a subset that was picked to be rich in strong results.

Target: human ether-à-go-go-related gene (hERG) potassium channel (human, UniProt Q12809)
Assay: primary screen, population patch clamp on CHO cells stably expressing hERG; higher = less effect of the substance
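Note: peak tail current of the secondary pulse compared with the same well before compound.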

human ether-à-go-go-related gene (hERG) potassium channel, sequence (Q12809 whole entry, looked up): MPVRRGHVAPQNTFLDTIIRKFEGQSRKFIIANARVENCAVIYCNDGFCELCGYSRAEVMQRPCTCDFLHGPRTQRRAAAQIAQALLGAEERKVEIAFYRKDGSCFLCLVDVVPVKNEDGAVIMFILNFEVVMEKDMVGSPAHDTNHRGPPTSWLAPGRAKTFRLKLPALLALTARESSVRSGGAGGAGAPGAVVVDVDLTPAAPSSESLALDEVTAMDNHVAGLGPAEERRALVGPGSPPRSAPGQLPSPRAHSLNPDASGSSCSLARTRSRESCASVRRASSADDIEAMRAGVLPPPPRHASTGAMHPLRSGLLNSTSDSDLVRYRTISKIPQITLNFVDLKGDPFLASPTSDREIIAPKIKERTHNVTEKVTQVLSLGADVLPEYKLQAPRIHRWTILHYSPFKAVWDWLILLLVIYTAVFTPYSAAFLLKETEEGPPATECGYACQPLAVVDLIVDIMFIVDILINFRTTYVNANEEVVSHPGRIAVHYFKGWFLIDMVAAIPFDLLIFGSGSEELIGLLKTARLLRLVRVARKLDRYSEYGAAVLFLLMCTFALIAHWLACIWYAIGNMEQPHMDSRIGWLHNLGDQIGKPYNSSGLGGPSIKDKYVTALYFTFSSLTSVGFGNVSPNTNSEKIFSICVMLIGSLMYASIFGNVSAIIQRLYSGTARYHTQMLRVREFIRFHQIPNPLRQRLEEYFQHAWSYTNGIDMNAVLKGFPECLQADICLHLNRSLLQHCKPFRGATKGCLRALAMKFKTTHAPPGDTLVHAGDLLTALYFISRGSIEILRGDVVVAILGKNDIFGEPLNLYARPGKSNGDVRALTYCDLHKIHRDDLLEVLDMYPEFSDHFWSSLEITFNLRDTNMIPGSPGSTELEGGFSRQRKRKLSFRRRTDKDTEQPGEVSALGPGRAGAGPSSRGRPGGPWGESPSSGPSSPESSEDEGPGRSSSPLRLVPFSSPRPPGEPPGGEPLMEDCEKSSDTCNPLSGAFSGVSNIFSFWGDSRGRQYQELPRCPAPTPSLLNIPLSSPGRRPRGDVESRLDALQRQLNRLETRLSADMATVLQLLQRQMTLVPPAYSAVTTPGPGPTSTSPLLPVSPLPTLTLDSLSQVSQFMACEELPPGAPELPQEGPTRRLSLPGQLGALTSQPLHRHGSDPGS

Structure (SMILES)	hERG current change (%, negative = inhibition) at 10uM
Clc1ccc2c(NNc3ccccc3Cl)ccnc2c1	7.9%
CC(C)(C)NC(=O)COC(=O)c1ccccc1NC(=O)c1ccco1	-7.06%
COc1cccc(/C=N/NC(=O)Cn2nc(C)c([N+](=O)[O-])c2C)c1O	-13.1%
COc1cc(CN2CCCC(C(=O)c3ccc(C(C)(C)C)cc3)C2)cc(OC)c1O (stereo not drawn)	-47.3%
Cc1cc(NC(=O)CCN2CC(C)OC(C)C2)ccc1Br.Cl (stereo not drawn)	-7.73%
O=C(NCc1ccco1)c1ccc(Cl)c(S(=O)(=O)N2CCOCC2)c1	-7.4%
CCOC(=O)c1ccc(NC(=S)NC(=O)COc2ccccc2)cc1	11%
CN(C)C(=O)c1cc(C(=O)c2ccccc2Cl)c[nH]1	11.8%
COc1ccc(N2CCN(CC(O)COc3ccc([N+](=O)[O-])cc3)CC2)cc1.Cl (stereo not drawn)	-62.5%
COc1ccc(C(=O)N2CCC3(CC2)NCCc2[nH]cnc23)cc1	-18.8%
O=C(Cn1ncc2c([nH]c3ccccc32)c1=O)NCCCN1CCN(c2ccccc2)CC1	-21.5%
CN(C)c1nc(NCc2ccccc2)nc(N/N=C/c2ccc(Br)cc2)n1	13.3%
Cc1csc(CN(C)C(=O)CC2C(=O)NCCN2Cc2ccc(F)c(F)c2)n1 (stereo not drawn)	6.02%
COc1cccc(OC)c1OCCCN1CCC(Cc2ccccc2)CC1.O=C(O)C(=O)O	-80.6%
CCCCCCNCc1ccc(Br)cc1.Cl	-61.7%
CCOC(=O)c1c(CN2CCOCC2)n(-c2ccccc2)c2cc(Br)c(OC)cc12	3.27%
CCOC(=O)N1CCN(C(=O)c2cc(-c3ccc(F)cc3)[nH]c2C)CC1	-72.3%
Cc1ccc(OCC(O)CN2CCN(Cc3ccc4c(c3)OCO4)CC2)cc1C.Cl (stereo not drawn)	-61.1%
COCC(C)NCc1ccc(C)cc1C (stereo not drawn)	-14.3%
Clc1ccc2oc(-c3ccccn3)nc2c1	-0.352%
COc1cc(NC(=O)c2cccc(C)c2)c(OC)cc1NC(=O)CN1CCOCC1	-3.88%
CC(/C=N/NC(=O)c1nnn(-c2nonc2N)c1C(C)C)=C\c1ccco1	8.07%
COc1ccc(C(=O)NC2CCN(Cc3c(F)cccc3Cl)CC2)cc1OC	-1.46%

Structure (SMILES)	hERG current change (%, negative = inhibition) at 10uM
Cc1ccccc1-c1cccc([C@@H]2C[C@H]3CN(Cc4cccnc4)C(=O)[C@]34CCCN24)c1	-59%
O=C(COc1ccccc1)N1CCN(C2CC3CCC2C3)CC1 (stereo not drawn)	7.39%
CCn1cc(/C=C(\NC(=O)c2ccccc2F)C(=O)NCCCn2ccnc2)c2ccccc21	-69%
CCOC(=O)c1sc(=N)n(-c2ccc(OC)cc2)c1C	-4.06%
c1ccc2c(c1)[nH]c1c(NCC3CCCO3)ncnc12 (stereo not drawn)	11%
Cn1c(SCC(=O)N2CCCc3ccccc32)nc2cccnc21	9.85%
O=C(COc1ccc2c3c(c(=O)oc2c1)CCC3)NC1CCN(Cc2ccccc2)CC1	-24.9%
CCC(=O)c1ccc(OCC(O)CN2CCOCC2)cc1 (stereo not drawn)	7.44%
C[C@H]1CCC[C@H](O)CCCCCc2cc(O)cc(O)c2C(=O)O1	-51%
Oc1ccc(CN2CCN(Cc3ccccc3)CC2)c2cccnc12	-13.9%
CC(O)CNc1nc2sc3c(c2c(=O)n1CCc1ccccc1)CCCCC3 (stereo not drawn)	13.1%
NC(=S)N=Nc1c(O)n(CCCl)c2ccc(Cl)cc12	9.1%
Cc1ccc(C(C(=O)NC2CCCCC2)N(Cc2ccco2)C(=O)C2COc3ccccc3O2)o1 (stereo not drawn)	-6.27%
O=C(COc1cc(Cl)ccc1Cl)Nc1ccc2[nH]c(=O)[nH]c2c1	12.8%
Cc1cc(C(=O)C(=O)NC(C)C)c(C)n1-c1ccc([N+](=O)[O-])cc1	-22.8%
CCC(Sc1nnc(C)c(=O)[nH]1)C(=O)Nc1cccc2ccccc12 (stereo not drawn)	10%
N=C1/C(=C\c2coc3ccccc3c2=O)C(=O)N=C2SC(c3ccncc3)=NN12	-59%
COc1ccc(CN2CCN(CC(O)Cn3c4ccccc4c4ccccc43)CC2)cc1 (stereo not drawn)	-75.2%
O=C(NCCc1cnccn1)C1CCC(=O)N(Cc2ccc(Cl)cc2)C1 (stereo not drawn)	2.46%
N#Cc1c(NC(=O)COC(=O)c2ccc(S(=O)(=O)N3CCCC3)cc2)sc2c1CCCCC2	6.38%
Cc1ccc([N+](=O)[O-])c(OCCN2CCc3ccccc3C2)c1.O=C(O)C(=O)O	-23.3%
Cc1ccc(Cn2c(SCc3cccnc3)nc3c2c(=O)n(C)c(=O)n3C)cc1	-0.713%
COc1ccc(S(=O)(=O)N2CCC(C(=O)N3CCc4ccccc4C3)CC2)cc1C	-19.7%

Structure (SMILES)	hERG current change (%, negative = inhibition) at 10uM
COc1ccc(NC(=O)CCN2CCN(S(=O)(=O)c3ccc(Cl)cc3)CC2)cc1	-27.1%
Cl.OC(COC(c1ccc(Cl)cc1)c1ccc(Cl)cc1)CN1CCc2ccccc2C1 (stereo not drawn)	-61.6%
CN(CCCC(=O)NCc1ccc2c(c1)OCO2)S(=O)(=O)c1ccc([N+](=O)[O-])cc1	-68.1%
O=C(CSc1nnnn1-c1ccccc1)NCC1(N2CCCCC2)CCCCC1	-62.3%
O=C1OC(CO)CN1Cc1ccccc1 (stereo not drawn)	12.3%
O=C(Nc1ccc(F)cc1F)C1CCN(C(=O)c2ccc(Br)cc2)CC1	-30.2%
Cc1ccc([C@@H]2[C@@H]3C(=O)N(C)C(=O)[C@@H]3[C@]3(Cc4ccccc4)C(=O)N(CCO)CC(=O)N23)o1	0.221%
O=C(c1cc2ccccc2oc1=O)N1CCN(CCc2ccccc2)CC1	-71.8%
COc1cc(C(=O)N2CCN(CC(O)COc3ccccc3)CC2)cc(OC)c1OC (stereo not drawn)	4.32%
COc1ccc(S(=O)(=O)NCC2CCCN(Cc3ccccc3Cl)C2)cc1 (stereo not drawn)	-37.9%
Cc1ccccc1OCCCCCCN1CCNCC1.O=C(O)C(=O)O	-1.56%
COc1ccc(/C=N\NC(=O)c2ccccc2Br)cc1COc1c(F)c(F)cc(F)c1F	-0.654%
COc1ccccc1N1CCN(Cc2ccc(SC)cc2)CC1.O=C(O)C(=O)O	-72.9%
Cc1ccc(NC(=O)Cn2nnc(-c3ccc4c(c3)OCO4)n2)cc1F	11%
CCc1ccccc1NC(=O)C(CC)Sc1nc2cc3c(cc2c(=O)n1Cc1ccco1)OCO3 (stereo not drawn)	17.1%
O=C(CSc1ccc2nnc(-c3cccnc3)n2n1)Nc1cccc(F)c1	-43.6%
O=[N+]([O-])c1ccc(CN2CCN(c3ccc([N+](=O)[O-])cc3)CC2)cc1	-74.1%
COc1ccc(CCNC(=O)c2cc(S(=O)(=O)N(C)C)ccc2N2CCCC2)cc1	4.26%
CCOC(=O)N1CCN(CC(=O)Nc2cc3c(cc2C(C)=O)OCO3)CC1	-1.3%
COc1ccc(N=NC2=C(O)CC(C)(C)CC2=O)cc1	-9.39%
COc1ccc(Cn2nnnc2C(c2ccc(F)cc2)N2CCN(C3CCCC3)CC2)cc1 (stereo not drawn)	-52.6%
COc1cc(-c2nc3sc(C)c(C)c3c(=O)o2)cc(OC)c1OC	19%
C/C(N)=C(/C#N)C(=O)CSc1nc2ccccc2c(=O)n1CCCOC(C)C	-21.2%

Structure (SMILES)	hERG current change (%, negative = inhibition) at 10uM
COc1ccc(OC)c(S(=O)(=O)NC2CCN(Cc3ccccc3)CC2)c1	-4.92%
CN(C)CCN(C(=O)c1ccc2ccccc2c1)c1nc2cc3c(cc2s1)OCCO3.Cl	7.59%
CCOc1ccc(-c2nnc3ccc(SCC(=O)N4CCCCC4)nn23)cc1	-5.88%
Fc1ccccc1C1c2[nH]c3ccccc3c2CCN1Cc1cccn1-c1ncccn1 (stereo not drawn)	-50.6%
COc1cccc(N(CC(=O)NCc2ccccc2)C(=O)CCC(=O)Nc2nccs2)c1	10.8%
COc1ccc(CCNC(=O)CN2C(=O)COc3ccc(S(=O)(=O)N4CCOCC4)cc32)c(OC)c1	-28.1%
CC(C)n1cc(CN2CCC(C(=O)Nc3cccc(-c4cccc(Cl)c4)c3)CC2)cn1	-85.1%
COc1cccc2c(=O)c(C(=O)O)c[nH]c12	-0.514%
OCCC1CN(Cc2ccc3ncccc3c2)CCN1Cc1ccccc1 (stereo not drawn)	-14.8%
Cc1cc(C)c2sc(N(CCCN(C)C)C(=O)c3ccc(S(=O)(=O)N4CCCc5ccccc54)cc3)nc2c1.Cl	0.702%
CCOC(=O)N1CCN(CC(O)COc2ccccc2C(C)CC)CC1.Cl (stereo not drawn)	0.934%
CC(C)Oc1ccccc1OCCN(C)C.O=C(O)C(=O)O	6.22%
Cc1cc2nc3c(nc2cc1C)CCCC3	15.9%
Nc1nonc1-n1nnc(C(=O)N/N=C/c2ccccc2)c1CSc1ccc(Cl)cc1	-23.6%
C=CCn1c(CCNC(=O)c2cccs2)nnc1SCC(=O)Nc1cccc(C(C)=O)c1	7.23%
O=C(COC(=O)Cn1nc(-c2ccccc2)oc1=O)Nc1ccc(F)cc1	4.6%
Cc1cccnc1NC(=O)Cn1c(=O)oc2ccccc21	23%
CCOC(=O)c1ccc2nc(C)cc(Nc3cccc(C(=O)O)c3)c2c1	5.41%
CC(CCc1ccc(O)cc1)NC(c1ccccc1)c1ccc(Cl)cc1 (stereo not drawn)	-14.3%
O=C1/C(=C\c2ccc(Br)o2)Cc2ccccc21	2.56%
COc1ccc(C(CC(=O)O)N2Cc3ccccc3C2=O)cc1 (stereo not drawn)	14.4%
